# Screening data as filed in PubChem.
# Compounds with a hit are over-represented: about 1.1% of the library has one in this group of screens.
# ID4 binder = binders of human ID4 protein, primary screen, biochemical, small molecule microarray, single point. AID 624137, 2012. DNA-binding protein inhibitor ID-4 (Homo sapiens), P47928. calls only. 31,000 tested, 1.2% active. Flag-ID4 binding, fluorescence F/B; call rule not given here;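 also: a binder raises fluorescence above local background on the spot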
# STK33 inh = STK33 kinase inhibitors, primary screen, biochemical, luminescence, ADP-Glo, MBP substrate; Serine/threonine-protein kinase 33 (Homo sapiens), Q9BYT3; inhibition, % at 12.5 µM; 27,000 tested, 0.44% active; in the data active = inhibition above about 20%
# Target sequence (Q9BYT3 whole entry, looked up): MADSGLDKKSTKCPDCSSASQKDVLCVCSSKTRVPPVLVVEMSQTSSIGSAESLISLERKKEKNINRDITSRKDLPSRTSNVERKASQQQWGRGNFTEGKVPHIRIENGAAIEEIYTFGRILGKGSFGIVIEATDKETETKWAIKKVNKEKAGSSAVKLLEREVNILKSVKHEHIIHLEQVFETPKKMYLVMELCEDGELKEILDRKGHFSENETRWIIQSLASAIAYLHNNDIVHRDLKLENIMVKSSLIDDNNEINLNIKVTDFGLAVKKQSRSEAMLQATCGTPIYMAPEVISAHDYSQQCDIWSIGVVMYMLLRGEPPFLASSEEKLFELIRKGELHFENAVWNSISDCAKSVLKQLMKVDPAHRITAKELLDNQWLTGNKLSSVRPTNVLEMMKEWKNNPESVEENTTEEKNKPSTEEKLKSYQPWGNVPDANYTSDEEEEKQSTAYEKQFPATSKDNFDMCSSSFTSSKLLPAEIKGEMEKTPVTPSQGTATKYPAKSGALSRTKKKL
# Numbers without * were called inactive; i = inactive; nt = not tested or not shown.
SMILES,ID4 binder,STK33 inh
CN[C@@H]1C[C@@]2(C)O[C@@H]([C@@H]1OC)n1c3ccccc3c3c4c(c5c6ccccc6n2c5c31)C(=O)NC4,nt,131*
CCC(C)(O)C(=O)O[C@H]1C(=O)O[C@@H]2C[C@H]3C(C)=CC(=O)[C@@H](O)[C@]3(C)[C@H]3[C@@]4(O)OC[C@]32[C@@H]1[C@@H](C)[C@H]4O (stereo partly specified),nt,-3
CCn1cnc2c(Nc3cccc(Cl)c3)nc(N[C@@H]3CCCC[C@@H]3N)nc21,nt,62*
CC(C)(O)/C=C/C(=O)[C@](C)(O)C1[C@H](O)C[C@@]2(C)[C@@H]3CC=C4C(CC(=O)C(=O)C4(C)C)[C@]3(C)C(=O)C[C@@]12C (stereo partly specified),i,nt
Clc1ccc(C2=CCCC3CCC2N3)cn1 (stereo unspecified),i,nt
CC(/C=C/[C@@]1(C)[C@H](C)CCC(=O)[C@@H]1C)=C\Cc1c(O)c(Cl)c(C)c(C=O)c1O,nt,-2
